Laboratory results as given in PubChem BioAssay AID624094 (National Center for Advancing Translational Sciences (NCATS), 2012).
Results filed as inconclusive are left out. The source made the active and inactive calls. Calls follow the shape of the dose curve; as a rule, active = well fitted inhibition curve with a large enough effect; inconclusive = small, poorly fitted or top-dose-only effect; inactive = flat fitted curve, though single readings scatter.

Molecular target: Dual specificity protein kinase CLK4 (Homo sapiens) (UniProt Q9HAZ1)
Test: Confirmation Assay for Inhibitors of Clk4 (Kinase-Glo Assay): KU probe
Conditions: recombinant Clk4, Kinase-Glo ATP luminescence; series mostly up to 76.9 µM
Summary of the method: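 Read-out was Kinase-Glo luciferase luminescence of ATP left after 4.5 h room-temperature reaction. Final conditions: Clk4 25 nM, ATP 1 uM, RS peptide 100 uM, 25 mM Tris pH 7.5, 10 mM MgCl2, 0.5 mM EGTA, 2.5 mM DTT, 0.01% Triton X-100.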

Chain of Dual specificity protein kinase CLK4 (Homo sapiens) (Q9HAZ1 whole entry, looked up): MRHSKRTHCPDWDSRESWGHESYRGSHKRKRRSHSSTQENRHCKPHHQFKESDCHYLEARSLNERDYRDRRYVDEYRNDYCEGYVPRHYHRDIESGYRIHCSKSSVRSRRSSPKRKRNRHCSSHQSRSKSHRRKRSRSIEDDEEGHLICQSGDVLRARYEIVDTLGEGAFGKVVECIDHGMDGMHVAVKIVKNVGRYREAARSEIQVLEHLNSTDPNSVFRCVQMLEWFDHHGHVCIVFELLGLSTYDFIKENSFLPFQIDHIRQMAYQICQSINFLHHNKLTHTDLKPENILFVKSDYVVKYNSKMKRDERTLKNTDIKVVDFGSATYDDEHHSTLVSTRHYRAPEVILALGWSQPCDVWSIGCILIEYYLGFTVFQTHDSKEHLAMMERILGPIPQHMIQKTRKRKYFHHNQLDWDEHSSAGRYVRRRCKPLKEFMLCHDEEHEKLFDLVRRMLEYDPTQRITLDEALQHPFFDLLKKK

Potency, inactive:
Cc1ccc(CNc2ccnc(-c3ccc(N(C)C)cc3)n2)cc1

Potency, active:
c1cncc(CNc2cc(-c3ccc4c(c3)OCO4)ncn2)c1 6540 nM
Clc1ccc(CNc2nccc(-c3ccc4[nH]ncc4c3)n2)cc1Cl 26 nM
Cc1c(-c2ccnc(Nc3cc(Br)cc(C(F)(F)F)c3)n2)sc(=O)n1C 51.9 nM
Cc1ccc(CNc2ccnc(-c3cccc(C#N)c3)n2)cc1 23200 nM
c1nc(NCC2CC2)c2cc(-c3ccc4c(c3)OCO4)ccc2n1 32.8 nM
Clc1ccc(CNc2nccc(-c3ccc4cn[nH]c4c3)n2)cc1Cl 5820 nM
CN(CC1CCCCO1)c1ncnc2ccc(-c3ccc4c(c3)OCO4)cc12 (centres undefined) 46.3 nM
Clc1ccc(CNc2cc(-c3ccc4c(c3)OCO4)ncn2)cc1Cl 4630 nM
COc1cccc(-c2ccnc(NCc3ccc(Cl)c(Cl)c3)n2)c1 3680 nM
COc1cccc(-c2ccnc(NCc3ccc(Cl)cc3)n2)c1 5820 nM
Clc1cc(Cl)cc(CNc2ccnc(-c3ccc4c(c3)OCO4)n2)c1 4120 nM
Clc1ccc(CNc2nccc(-c3ccc4c(c3)OCO4)n2)cc1 51.9 nM
COc1ccc(CNc2ccnc(-c3cccc(OC)c3)n2)cc1 23200 nM
Clc1ccc(CNc2cc(-c3ccc4c(c3)OCO4)ncn2)cc1 2320 nM
CC(C)(C)CNc1ncnc2ccc(-c3ccc4c(c3)OCO4)cc12 65.4 nM
CC(=O)c1ccc(-c2ccc3ncnc(NCc4ccc(C)o4)c3c2)o1 130 nM
Clc1ccc(CNc2nccc(-c3ccc4c(c3)OCO4)n2)cc1Cl 41.2 nM
O=c1cnc2cnc(Nc3ccccc3)nc2n1CCc1ccccc1 184 nM
FC(F)(F)c1cc(Br)cc(Nc2nccc(-c3ccc4c(c3)OCO4)n2)c1 130 nM
c1cncc(CNc2nccc(-c3ccc4cn[nH]c4c3)n2)c1 41.2 nM
COc1cccc(-c2nccc(NCc3ccc(C)cc3)n2)c1 23200 nM
Nc1ncnc2c1c(I)cn2C1OC(CO)C(O)C1O (centres undefined) 11.6 nM
CCN(C)c1ncnc2ccc(-c3ccc4c(c3)OCO4)cc12 36.8 nM
FC(F)(F)c1cccc(Nc2nccc(-c3ccc4c(c3)OCO4)n2)c1 65.4 nM
COc1cccc(Nc2ncc3ncc(=O)n(CCc4ccccc4)c3n2)c1 92.3 nM
Cc1c(-c2ccnc(NCc3ccc(Cl)cc3)n2)sc(=O)n1C 58.2 nM
Clc1cc(Cl)cc(CNc2cc(-c3ccc4c(c3)OCO4)ncn2)c1 1640 nM
c1ccc(CNc2ccnc(-c3ccc4c(c3)OCO4)n2)cc1 23200 nM
